Over roughly 110,000 compounds, “z-score” has its median near -0.1; the highest 2% begin near 2. The sample as a whole holds a higher share of the highest values than the screen did. Calls of active or inactive are those of the source.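 The calls were made as follows: active = z-score in the third read window above 3 or below -3; inactive = the rest.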
target: Metabotropic glutamate receptor 8 (Rattus norvegicus) (UniProt P70579); test: rat mGluR8 modulators via GIRK flux, primary screen, cell-based, thallium flux, HTS (AID 488969); settings: HEK293 rat mGluR8, GIRK (G protein-gated inwardly rectifying potassium channel) thallium flux, FluoZin2; at 10 µM; stronger effect = higher value; submaximal glutamate (EC20) added with thallium
Sequence (P70579 whole entry, looked up): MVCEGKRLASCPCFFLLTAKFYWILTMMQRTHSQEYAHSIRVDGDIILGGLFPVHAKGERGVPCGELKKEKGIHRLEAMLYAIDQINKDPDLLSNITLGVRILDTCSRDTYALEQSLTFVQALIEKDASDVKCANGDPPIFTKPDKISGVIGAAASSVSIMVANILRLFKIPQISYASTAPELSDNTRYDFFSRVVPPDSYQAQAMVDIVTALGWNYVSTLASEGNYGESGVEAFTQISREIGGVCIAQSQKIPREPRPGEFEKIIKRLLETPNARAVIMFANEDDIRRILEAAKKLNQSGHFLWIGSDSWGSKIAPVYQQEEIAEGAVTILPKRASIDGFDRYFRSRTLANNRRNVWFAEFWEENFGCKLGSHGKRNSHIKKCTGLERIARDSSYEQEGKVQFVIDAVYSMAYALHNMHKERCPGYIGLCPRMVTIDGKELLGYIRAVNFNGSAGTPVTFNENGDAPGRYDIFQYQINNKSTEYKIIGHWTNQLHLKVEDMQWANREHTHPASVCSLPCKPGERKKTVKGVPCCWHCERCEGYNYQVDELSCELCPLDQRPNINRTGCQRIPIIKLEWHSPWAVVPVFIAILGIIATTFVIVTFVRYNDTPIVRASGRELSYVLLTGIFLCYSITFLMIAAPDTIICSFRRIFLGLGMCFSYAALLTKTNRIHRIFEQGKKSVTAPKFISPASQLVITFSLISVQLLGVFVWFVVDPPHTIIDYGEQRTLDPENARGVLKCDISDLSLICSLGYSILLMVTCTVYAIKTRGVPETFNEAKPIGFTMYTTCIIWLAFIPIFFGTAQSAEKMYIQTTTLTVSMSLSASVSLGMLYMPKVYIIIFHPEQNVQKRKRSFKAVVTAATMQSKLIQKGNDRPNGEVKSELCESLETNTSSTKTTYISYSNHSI

SMILES | z-score
CC1CC(C)CN(CCCn2c(=S)[nH]c3ccccc3c2=O)C1 (stereo not drawn) | 14.4 (active)
COc1ccc(/C=C/C(=O)c2cc(Br)ccc(=O)c2O)cc1 | 3.14 (active)
Cc1cccc(NC(=S)NC(=O)CCc2ccccc2)c1C | 0.747
CC1CCCCC1NC(=O)COC(=O)c1ccc2c(c1Cl)C(=O)c1ccccc1C2=O (stereo not drawn) | -0.0566
CC1CC(C)CN(CCOCCSc2ccccc2)C1 (stereo not drawn) | 0.729
O=C(COC(=O)CN1C(=O)c2ccccc2C1=O)Nc1ncc(Cl)cc1Cl | 0.719
Cc1ccc(NC(=O)c2ccncc2)cc1[N+](=O)[O-] | -0.142
S=c1[nH]nc(Cc2cccc3ccccc23)n1-c1ccccc1 | -0.324
Fc1ccccc1CSc1nc2ccccc2[nH]1 | 0.129
O=C(/C=C/c1ccc2c(c1)OCCCO2)c1ccccc1O | 0.562
Clc1ccc2c(NNc3ccccc3Cl)ccnc2c1 | -0.353
Cc1cccc(NC(=S)/N=C(\N)Nc2nc(C)c3ccc(C)cc3n2)c1 | -0.215
O=C1CS/C(=N\C(=O)N2c3ccccc3Sc3ccccc32)N1 | 7.66 (active)
CCN(CC)CCn1c(=S)[nH]c2cc3c(cc2c1=O)OCO3 | -0.565
O=C(CSc1nc(-c2ccccc2)cc(=O)[nH]1)N1CCc2ccccc21 | 9.86 (active)
O=c1c2ccccc2nc(CSc2ncnc3nc[nH]c23)n1-c1cccc(C(F)(F)F)c1 | -0.256
C=CCn1c(-c2cccs2)nc2ccccc21 | 3.14 (active)
CC(O)c1nc2ccccc2n1C1CCCCC1 (stereo not drawn) | 6.36 (active)
c1ccc(CN2C3=NCCCN3c3ccccc32)cc1 | 2.93
CCN(CC)c1ccc2cc(C(C)=O)c(=O)oc2c1 | -2.23
CC(=O)Nc1c(OC(C)=O)ccc2c(C)cc(=O)oc12 | -0.24
Cc1nccn1CC(O)Cn1c2ccccc2c2ccccc21 (stereo not drawn) | 2
COc1ccc(OC)c(NC(=O)c2ccccc2NS(=O)(=O)c2cccc3cccnc23)c1 | 0.685
Cc1nn(CCC#N)c(NC(=O)c2ccc(Cl)cc2Cl)c1P(=O)(Nc1ccc([N+](=O)[O-])cc1)N1CCOCC1 (stereo not drawn) | -0.0204
COc1cc(/C=N/OCC(=O)NC2CCCCC2)ccc1OCc1ccccc1 | -0.752
O=C(CSc1nnc(CNC(=O)c2ccco2)o1)c1ccccc1 | 0.135
CC1CSc2ccccc2NC1=S (stereo not drawn) | 3.72 (active)

SMILES | z-score
Cc1cccc(CSc2ncnc3c2cnn3Cc2ccccc2)c1 | -0.46
Cc1ccc(C2CC2C(=O)NNC(=S)Nc2cccc(Cl)c2)cc1 (stereo not drawn) | 5.51 (active)
O=c1c2c(nc3cc(-c4cccc(Cl)c4)[nH]n13)CCC2 | 0.391
CC(C)NC(=O)Cn1c(=O)cnc2ccccc21 | 0.171
O=C(Nc1ccc2nc(-c3ccc(Br)o3)[nH]c2c1)c1cccs1 | -0.969
CC1CCCC(C)N1CCCNC(=O)c1cc2c(=O)n(C)c3ccccc3c2n1C (stereo not drawn) | 2.79
CC(/C=N/n1c(-c2ccccc2)n[nH]c1=S)=C\c1ccco1 | 6.02 (active)
Cc1nc2c(C)cccc2cc1C(=O)N/N=C/c1cccc([N+](=O)[O-])c1 | -0.361
CCOC(=O)c1c(-c2ccc(C)o2)csc1NC(=O)COC(=O)c1cccs1 | 0.191
Cc1cc(NS(=O)(=O)c2ccc(NC(=O)c3oc4ccccc4c3C)cc2)no1 | 0.155
COc1ccccc1CNS(=O)(=O)c1c(C)[nH]c(=O)[nH]c1=O | 0.0871
COc1ccccc1C(=O)NCC(=O)N/N=C/c1cc(Br)ccc1OC(=O)/C=C\c1ccco1 | -0.122
COc1cc(CNCCc2c[nH]c3ccccc23)ccc1OCc1ccccc1F | 0.911
CC(NC(=O)COc1ccc(/C=N/NC(=O)C(=O)Nc2ccccc2Br)cc1)c1ccccc1 (stereo not drawn) | 0.00853
Cc1cccc(N(CC(=O)Nc2ccccc2F)S(C)(=O)=O)c1 | -0.443
C=CCn1c(-c2ccc(OC)cc2)csc1=Nc1c(C)n(C)n(-c2ccccc2)c1=O | -0.422
CCC(=O)Nc1ccc(C(=O)CSc2nnc(CNc3ccc(Cl)cc3)o2)cc1OC | -0.38
NS(=O)(=O)c1ccc(CCNC(=O)CSc2ccccc2)cc1 | 0.222
Nc1cc(-c2ccc(Cl)cc2)nn1S(=O)(=O)c1ccc(Cl)cc1 | -0.0623
CCCn1nc(C(=O)NCCN2CCOCC2)c2ccccc2c1=O | 0.608
CCCNc1cc(C)c(C#N)c2nc3ccccc3n12 | -1.34
O=C(CN1CCN(c2ccccc2)CC1)Nc1cccc(C(F)(F)F)c1 | 0.756
FC(F)Oc1ccc(NC(=S)NCc2ccccc2)cc1 | 1.51
CCCN(CCC)CCNC(=O)c1cc2c(=O)n(C)c3ccccc3c2n1C | 1.86
CN(CCC#N)C(=O)COC(=O)c1ccc(Cl)c(S(N)(=O)=O)c1 | 0.0421
CCOc1cc(C(=O)OCC(=O)c2c(C)[nH]c3ccccc23)ccc1OCC(=O)N1CCOCC1 | -0.335

Reference: PubChem BioAssay AID488969 (Vanderbilt High Throughput Screening Facility, 2010)
